Source: PubChem BioAssay (NCATS)
Results filed as inconclusive are left out. Activity calls are given as the source filed them. Calls come from the whole dose curve; as a rule, active = well fitted inhibition curve with a large enough effect; inconclusive = small, poorly fitted or top-dose-only effect; inactive = flat fitted curve, though single readings scatter.

Columns and labels:
Test in all cases: qHTS profiling for inhibitors of Plasmodium falciparum proliferation (AID 504749); note: nearly all actives have a fitted effect of over 60% in size
Conditions in all cases: P. falciparum in erythrocytes, SYBR Green DNA, 72 h; series mostly up to 28.7 µM
P93_24 = test system: P93_24
Method in brief: (§1)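 P. falciparum-infected erythrocytes (0.3% parasitemia, 2.5% hematocrit) incubated with compound 72 h at 37 C, 5% CO2. Parasite DNA detected by SYBR Green after lysis, overnight at room temperature; normalised to 0.29 uM artemisinin and DMSO.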

P94_40 = test system: P94_40
Method in brief: as §1

PAD = test system: PAD
Method in brief: as §1

PC15 = test system: PC15
Method in brief: as §1

PC26 = test system: PC26
Method in brief: as §1

PC49 = test system: PC49
Method in brief: as §1

SC27B = test system: SC27B
Method in brief: as §1

TAB109 = test system: TAB109
Method in brief: as §1

TAB113 = test system: TAB113
Method in brief: as §1

TAB165 = test system: TAB165
Method in brief: as §1

Measured: Potency

CCN(CC)CCOc1ccc(Cc2ccccc2)cc1
inactive: all assays above

CCCCc1ccc2nc(NC(=O)OC)[nH]c2c1
inactive: all assays above

CCOc1cc(CC(=O)N[C@@H](CC(C)C)c2ccccc2N2CCCCC2)ccc1C(=O)O
inactive: all assays above

C=C(c1ccc(C(=O)O)cc1)c1cc2c(cc1C)C(C)(C)CCC2(C)C
inactive: all assays above

CC1(C)CCC(C)(C)c2cc(NC(=O)c3ccc(C(=O)O)cc3)ccc21
inactive: all assays above

Nc1cc(C(Cl)=C(Cl)Cl)c(S(N)(=O)=O)cc1S(N)(=O)=O
inactive: all assays above

Cc1cc2cc3c(C)cc(=O)oc3c(C)c2o1
inactive: all assays above

Cc1ncc([N+](=O)[O-])n1CC(C)O (stereo not drawn)
inactive: all assays above

Cc1nc2n(c(=O)c1CCN1CCC(c3noc4cc(F)ccc34)CC1)CCCC2
inactive: all assays above

N[C@@H](Cc1cc(I)c(Oc2cc(I)c(O)c(I)c2)c(I)c1)C(=O)O
inactive: all assays above

O=C(CS(=O)Cc1ccco1)NCC=CCOc1cc(CN2CCCCC2)ccn1 (stereo not drawn)
not listed: TAB109
inactive: all other assays above

Nc1ccn([C@@H]2O[C@H](CO)[C@@H](O)C2O)c(=O)n1 (stereo partly drawn)
not listed: PC26
inactive: all other assays above

O=C(O)c1cccc(-c2noc(-c3ccccc3F)n2)c1
inactive: all assays above

COc1ccc(C2(C#N)CCC(C(=O)O)CC2)cc1OC1CCCC1 (stereo not drawn)
inactive: all assays above

CCOC(=O)c1c(C)n(C)c2ccc(O)cc12
inactive: all assays above

O=C(O)c1cccnc1Nc1cccc(C(F)(F)F)c1
inactive: all assays above

Cc1ccc(C)c(OCCCC(C)(C)C(=O)O)c1
inactive: all assays above

CN1C(C(=O)Nc2ccccn2)=C(O)c2sccc2S1(=O)=O
inactive: all assays above
